HPGD inh – blocks human HPGD enzyme activity; P15428; purified HPGD, NADH fluorescence kinetic, PGE2 substrate; Potency, µM, usual class: inhibitors; actives 4.3% (n = 150,000); AID 894; active = well fitted inhibition curve with a large enough effect, not every such curve was filed as active; inconclusive = small, poorly fitted or top-dose-only effect, or another doubt; inactive = no such curve, though single readings can be large or run the other way
Target sequence (P15428 whole entry, looked up): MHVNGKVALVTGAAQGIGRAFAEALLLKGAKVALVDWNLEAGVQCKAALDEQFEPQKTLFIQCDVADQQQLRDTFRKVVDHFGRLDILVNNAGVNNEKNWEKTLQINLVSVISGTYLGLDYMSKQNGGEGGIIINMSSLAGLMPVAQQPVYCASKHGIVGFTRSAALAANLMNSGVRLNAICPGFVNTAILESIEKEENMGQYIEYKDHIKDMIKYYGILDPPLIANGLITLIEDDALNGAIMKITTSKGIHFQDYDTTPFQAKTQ
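20 nM HPGD preincubated 15 min at room temperature with compound in 50 mM Tris-HCl pH 8, 0.01% Tween 20. Started with 1 mM NAD+ and 30 uM prostaglandin E2; NADH fluorescence (360/450 nm) read 5 times over 30-s intervals, last minus first.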
HTT aggregate – mutant huntingtin aggregation inhibition. PC12 HttQ103-GFP aggregates, Acumen cytometry, 40 h. Potency, µM (highest dose often 46.1 µM), usual class: inhibitors. actives 1.1% (n = 220,000). AID 1688; also: nearly all actives have a fitted effect of over 60% in size
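PC12 cells with ecdysone-inducible HTT exon1 Q103-GFP, induced by 100 nM tebufenozide, given compounds in a concentration series. GFP aggregates (1–25 um, 6 SD above background) counted in lysates by laser-scanning cytometry, 488 nm excitation.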
CBFb-RUNX1 inh – CBF-beta/RUNX1 interaction disruption. Potency, µM (doses to about 59.8 µM), most hits filed as inhibitors. AID 1477. AlphaScreen CBFb-His/RUNX1-biotin binding, biochemical. 230,000 tested, under 10 active
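Room-temperature protein-protein interaction test with 30 nM each of His-tagged CBF-beta and biotinylated RUNX1, 15 min with compound, then 90 min with nickel plus streptavidin beads. Signal read in AlphaScreen mode.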
HTT ATP protect – cytoprotection in Huntington HTT-Q103 PC12 cell model; PC12 HTT-Q103 induced, cytoprotection, ATP luminescence, 40 h; Potency, µM (series often up to 56.4 µM), actives largely listed as activators; actives 0.14% (n = 230,000); also: nearly all actives have a fitted effect of over 45% in size
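Readout: ATPlite luminescence (ATP level). Model: stable PC12, inducible Htt exon1 Q103-GFP. Inducer: tebufenozide, 100 nM final. Compounds: dose series. No G418 in medium.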
PNC inhibitor – blocks assembly of the perinucleolar compartment; AID 2417; PC3M PTB-GFP, PNC prevalence imaging, 16 h; hits give low values; activity change (PNC), negative = inhibition, % at 10 µM; actives 3.1% (n = 140,000);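 active = readout at or below -70, meaning at least 70% loss of cells showing the perinucleolar compartment, a nuclear body marking cancer cells; inconclusive = readout between -30 and a set limit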
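Read-out is percentage of cells bearing a perinucleolar compartment, from automated 20x imaging of fixed, Hoechst-stained PC3M PTB-GFP cells. Cells were seeded 4 h, then exposed 16 h to compound (23 nl of library stock) in duplicate plates.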
ALDH1A1 inh – blocks purified human ALDH1A1 activity; P00352; Purified ALDH1A1, NADH fluorescence, propionaldehyde substrate; Potency, µM (top dose mostly 75.3 µM), most hits filed as inhibitors; actives 7.3% (n = 220,000); AID 1030; active = well fitted inhibition curve with a large enough effect, not every such curve was filed as active; inconclusive = small, poorly fitted or top-dose-only effect, or another doubt; inactive = no such curve, though single readings can be large or run the other way
Large screens that a line does not name were inactive. In the library only some 11% were active in any assay of this set; here they are far more common. Unless noted, calls follow the shape of the dose curve; as a rule, active = well fitted curve in the direction sought with a large enough effect; inconclusive = small, poorly fitted or top-dose-only effect, or another doubt; inactive = no such curve, though single readings can be large; an effect the other way counts as inactive or inconclusive.

CCc1nnc(NS(=O)(=O)c2ccc(NC(=S)Nc3ccc(F)cc3)cc2)s1	ALDH1A1 inh inconclusive (no result: HTT ATP protect)
CC(C)OCC1Cn2c(nc3c2c(=O)n(C)c(=O)n3C)O1 (centres undefined)	none (no result: HPGD inh, PNC inhibitor)
CCNc1ncc2nc(-c3ccc(F)cc3)c(=O)n(C[C@H]3CCCO3)c2n1	ALDH1A1 inh inconclusive (no result: HPGD inh, HTT aggregate, CBFb-RUNX1 inh, PNC inhibitor)
CCNc1ncc2nc(-c3ccc(Cl)cc3)c(=O)n(Cc3cccs3)c2n1	ALDH1A1 inh inconclusive (no result: HPGD inh, HTT aggregate, CBFb-RUNX1 inh, PNC inhibitor)
NS(=O)(=O)c1ccc(NC(=S)NC(=O)c2ccc3c(c2)OCO3)cc1	ALDH1A1 inh inconclusive (no result: HPGD inh, PNC inhibitor)
CN1c2c(nc(N)[nH]c2=O)NCC1CNc1ccc(C(=O)NC(CCC(=O)O)C(=O)O)cc1 (centres undefined)	HTT ATP protect inconclusive (no result: HPGD inh, CBFb-RUNX1 inh, PNC inhibitor, ALDH1A1 inh)
COc1ccccc1N1CCN(C(c2cccs2)C(C)NC(=O)c2cccnc2)CC1 (centres undefined)	HTT aggregate inconclusive, HTT ATP protect 5.62µM (no result: HPGD inh, PNC inhibitor)
Cc1sc2nc(SCC(=O)NCc3ccco3)[nH]c(=O)c2c1C	HPGD inh 7.9µM
N[C@@H](Cc1cccc([N+](=O)[O-])c1)C(=O)O	none (no result: HTT aggregate, CBFb-RUNX1 inh, PNC inhibitor)
COc1ccc(-c2nn(CCC#N)cc2/C=N/O)cc1OC	ALDH1A1 inh 18µM (no result: HPGD inh, PNC inhibitor)
O=C(Oc1ccc2ccccc2c1Cl)N1CCCC1	PNC inhibitor -89
O=C(CCCn1c(SCc2cccc(F)c2)nc2ccccc2c1=O)NCC1CCCO1 (centres undefined)	ALDH1A1 inh 16µM (no result: HPGD inh, PNC inhibitor)
COc1cc(-c2nc3cccc(C)n3c2NCC2CCCO2)ccc1O (centres undefined)	ALDH1A1 inh inconclusive (no result: HPGD inh, PNC inhibitor)
COc1ncc2nc(-c3ccc(F)cc3)c(=O)n(Cc3cccs3)c2n1	ALDH1A1 inh inconclusive (no result: HPGD inh, HTT aggregate, CBFb-RUNX1 inh, PNC inhibitor)
Cc1cccc(NC(=O)Cn2cnc3sc(C)c(S(=O)(=O)N4CCC(C)CC4)c3c2=O)n1	PNC inhibitor -100
O=C(NCc1ccccn1)Nc1cccc(NC(=O)NCc2ccccn2)c1	none
O=C(Nc1ccc(N2CCN(C(=O)c3ccccc3)CC2)c(Cl)c1)c1ccc(Br)o1	HPGD inh inconclusive, HTT aggregate 11.2µM, PNC inhibitor inconclusive, ALDH1A1 inh inconclusive
CCC1=C(OC(=O)N(CC)CC)N2C(=O)OC(=NCC3CC3)[C@]2(Cc2ccccc2)[C@H]2C1=CC[C@H]1C(=O)N(c3ccccc3)C(=O)[C@H]12	HTT aggregate inconclusive (no result: PNC inhibitor)
COc1ccc(-c2ccc3c(n2)CCCN3C[C@H](O)CN2CCCc3nc(C)c(C)cc32)cc1	CBFb-RUNX1 inh inconclusive, ALDH1A1 inh inconclusive (no result: HPGD inh, HTT aggregate, PNC inhibitor)
O=[N+]([O-])c1ccc(Cl)c(/C=N/n2c(C3CCCCC3)n[nH]c2=S)c1	HPGD inh 0.631µM, HTT aggregate inconclusive, ALDH1A1 inh inconclusive
CCC(CCC(C)C1CCC2C3CC=C4CC(OC(C)=O)CC[C@@]4(C)C3CC[C@@]12C)C(C)C (some centres undefined)	none (no result: HTT aggregate, CBFb-RUNX1 inh, HTT ATP protect, PNC inhibitor)
NS(=O)(=O)c1ccc(NC(=S)NCC2CCCO2)cc1 (centres undefined)	HPGD inh inconclusive, ALDH1A1 inh 28µM (no result: HTT ATP protect)
O=C(CCc1c[nH]c2ccccc12)NCC1CCCO1 (centres undefined)	HPGD inh 14.1µM, PNC inhibitor inconclusive
NNC(=O)c1oc2ccccc2c1-n1cccc1	ALDH1A1 inh 2.2µM (no result: HPGD inh, PNC inhibitor)
CCCCn1c(N)c(N(CC(C)C)C(=O)CN(C)Cc2cccc(OC)c2)c(=O)[nH]c1=O	PNC inhibitor inconclusive
CCCCOc1ccc(-c2c(C(=O)Nc3ccccc3)c(C)[nH]c(=S)c2C#N)cc1	ALDH1A1 inh 3.55µM (no result: HPGD inh, PNC inhibitor)
O=C(Nc1nnc(Cc2ccc(Cl)cc2)s1)C1CCCO1 (centres undefined)	ALDH1A1 inh 14µM (no result: HPGD inh, HTT aggregate, HTT ATP protect, PNC inhibitor)
S=C(NCCN1CCOCC1)Nc1cccc(Cl)c1	none (no result: HTT ATP protect)
C[C@@H](N=C(N)N)C(=O)O	none (no result: HTT aggregate, CBFb-RUNX1 inh, PNC inhibitor)
COc1cc(S(=O)(=O)N2CCN(C)CC2)c(OC)cc1Cl	none
Nc1c(-c2cccc([N+](=O)[O-])c2)nc2ccccn12	CBFb-RUNX1 inh inconclusive, ALDH1A1 inh 7.51µM (no result: HTT ATP protect)
NC(=O)c1c(/N=C/c2cccs2)sc2c1CCCC2	none (no result: HPGD inh, PNC inhibitor, ALDH1A1 inh)
CN(C)Cc1ccccc1-c1cc(NCc2ccccc2)ncn1	ALDH1A1 inh inconclusive (no result: HPGD inh, HTT aggregate, CBFb-RUNX1 inh, PNC inhibitor)
CCOC(=O)c1ccccc1NC(=O)c1cc(S(=O)(=O)N2CCOCC2)ccc1F	none
COc1cc(C=O)ccc1OCCOCCOc1ccc(Cl)cc1	ALDH1A1 inh 3.5µM
Cc1c(N2C(=O)CSC23C(=O)Nc2ccccc23)c(=O)n(-c2ccccc2)n1C (centres undefined)	none
O=C(O)CCCC/C=C(\c1ccccc1)c1cccnc1	none (no result: HPGD inh, CBFb-RUNX1 inh, PNC inhibitor, ALDH1A1 inh)
COc1ccc(C(=O)Nc2ccc(-c3nnn(CC(=O)NCc4ccco4)n3)cc2)cc1	none (no result: HPGD inh, PNC inhibitor, ALDH1A1 inh)
Cc1ccc(NC(=O)CN(Cc2ccccc2)S(C)(=O)=O)cc1C	none
COC(=O)c1ccc(Sc2ccccc2NS(=O)(=O)c2ccc(NC(C)=O)cc2)nc1	PNC inhibitor inconclusive, ALDH1A1 inh 11µM
COc1cc(/C=C(/C#N)C(=O)Nc2ccccc2)ccc1OCc1ccc(C(=O)O)cc1	ALDH1A1 inh 22µM (no result: HPGD inh, PNC inhibitor)
COC(=O)NC(CC(C)=O)c1ccco1 (centres undefined)	none (no result: HPGD inh, HTT aggregate, PNC inhibitor)
O=C(NNC(=S)NC1CCCCC1)c1ccc(Cl)s1	HTT aggregate inconclusive (no result: HPGD inh, PNC inhibitor)
S=c1[nH]nc(-c2ccco2)n1-c1ccccc1Cl	HTT ATP protect inconclusive, ALDH1A1 inh inconclusive (no result: HPGD inh, PNC inhibitor)
COc1cc(/C=C(/NC(=O)c2ccccc2)C(=O)Nc2ccccc2)c([N+](=O)[O-])cc1OC	none
COc1ccc(-n2c(SCC(=O)NNC(=O)c3ccc(C)cc3)nnc2-c2ccncc2)cc1	none
CCCCn1c(SCC(=O)N2CCN(c3ccccc3)CC2)nc2ccsc2c1=O	PNC inhibitor -112, ALDH1A1 inh inconclusive (no result: HPGD inh)
COc1cc2c(cc1OC)-c1c(oc3cc(O)cc(O)c3c1=O)CO2	none (no result: HTT aggregate, PNC inhibitor)
O=C(NCc1ccccn1)c1cccs1	PNC inhibitor inconclusive
Cc1nn(C)c(C(=O)NNC(=S)NCC(C)C)c1Cl	PNC inhibitor -114 (no result: HTT ATP protect)

High-throughput results: PubChem BioAssay, National Center for Advancing Translational Sciences (NCATS)
